Laboratory results as given in PubChem BioAssay AID463075 (University of Pittsburgh Molecular Library Screening Center, 2010).
The campaign covered roughly 220,000 compounds. About 150 (0.068%) were called active. The list comes from a sample in which actives are over-represented; it also holds similar structures and randomly drawn compounds. A number with no mark means an inactive call.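 How the source made its calls: active means activation, meaning protection from cell death, of at least 50% relative to plate controls; inactive means activation below 50%.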

Assay: rescue of FADD-deficient Jurkat cells from TNF-alpha death – single concentration, primary screen (AID 463075);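 further: necroptosis triggered by 40 ng/mL TNF-alpha added together with compound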
Settings: Jurkat FADD-/- TNF necroptosis rescue, ATP luminescence, 24 h; at 10 µM; active compounds read high; 0 = TNF only, 100 = no-TNF cells

SMILES | activation (protection from cell death)
O=c1ccnc(Nc2ccc(Cl)cc2)[nH]1 | 2.1%
O=C(C1=C[C@H](c2coc3ccccc3c2=O)C[C@H](OCc2ccc(CO)cc2)O1)N1CCOCC1 | 0.365%
Cc1nnsc1C(=O)N/N=C/c1ccccc1Cl | 3.7%
CCOc1ccccc1NC(=O)C12CC3CC(C1)CC(c1ccc(C)cc1)(C3)C2 | -1.89%
CC(C)CCN1NC2(CCC(C)CC2)NC1=S (configuration not stated) | -1.55%
CN(C)CCNC(=O)/C(=C/c1cccc([N+](=O)[O-])c1)NC(=O)c1ccccc1 | 2.51%
Cc1cccc(N=Nc2c(O)[nH]c3ccc(F)cc23)c1 | 1.19%
C[C@@H]1C[C@@H]2O[C@H]2/C=C\C=C\C(=O)Cc2c(Cl)c(O)cc(O)c2C(=O)O1 | 36.6%
Cc1ccc2nc(SC(C)C(=O)NCc3ccco3)[nH]c2c1 (configuration not stated) | -0.614%
CCCCS(=O)c1snnc1C (configuration not stated) | -0.406%
COc1cc(OC)cc(-c2cc3nc(C4CCN(C(=O)OC(C)(C)C)CC4)cc(=O)n3[nH]2)c1 | 1.03%
COc1ccc(OC)c(-c2c(=O)n(OCc3ccccc3Br)c3ccccc3[n+]2[O-])c1 | 0.8%
CCCOc1ccc(Cc2c(Cl)nc(SC)nc2NC)cc1 | -4.22%
CS(=O)(=O)c1ccc2nc(NC(=O)c3ccc(N4CCCC4=O)cc3)sc2c1 | -0.943%
CCn1c2ccccc2c2cc(NC(=O)C/C(C)=N/NC(=O)c3ccccc3N)ccc21 | -9.27%
O=C(Cc1c(F)cccc1Cl)Nc1ncc([N+](=O)[O-])s1 | 59.9% (active)
COCCCNC(=O)C1CCC(CNS(=O)(=O)c2ccc(OC)cc2)CC1 (configuration not stated) | 1.04%
CC(=O)Nc1ccn(Cc2c(F)cccc2Cl)n1 | 88% (active)
CN(C(=O)CSc1nc(C2CC2)nc2ccccc12)c1nc(-c2ccccc2)cs1 | 0.753%
Cc1cc(C(=O)COC(=O)C2CC2)c(C)n1-c1ccc(F)cc1 | -0.153%
COc1ccc(/C=C/C(=O)c2cc(Br)ccc(=O)c2O)cc1 | -1.56%

SMILES | activation (protection from cell death)
O=C(Nc1ccc(F)cc1)c1cc2c(s1)CCCC2 | -1.43%
Cc1nc(-c2ccccc2)cn2c1nc1ccccc12 | 0.981%
CCOC(=O)CN(C(=O)COc1nc(-c2ccccc2)cc(C)c1C#N)c1ccc(F)cc1 | 0.588%
Cc1ccc(NC(=O)c2ccc(Oc3ncccn3)cc2)cc1 | -0.146%
CCCC1(C(=O)OC)NC(c2ccco2)C2C(=O)N(C)C(=O)C21 (configuration not stated) | 0.819%
O=C1CC(c2ccccc2)C(=O)N1c1cccc(O)c1 (configuration not stated) | 52% (active)
CCOC(=O)c1cc(Sc2ccccc2N)cc(C(=O)OCC)n1 | 0.0548%
Cc1n[nH]c(=O)nc1N/N=C/c1cccs1 | -6.4%
Cc1ccc(C2NC(=S)NC3=C2N2CCC3CC2)cc1 (configuration not stated) | 1.6%
O=c1cc(N2CCCCC2)c(-c2ccccc2)nn1Cc1cccc(F)c1 | -0.813%
O=C(NCCCCCCCCCNC(=O)C(F)(F)F)C(F)(F)F | -0.812%
COc1cc2nc(Cl)nc(NCCO)c2cc1OC | -0.0465%
CCOc1cc(CNCCN(C)C)c(Cl)cc1OCC(=O)NCCc1ccccc1 | -1.03%
Cc1nn(C)c(C)c1S(=O)(=O)N1CCC(CO)(Cc2ccc(Cl)cc2)CC1 | -0.682%
C/C(CCc1ccccc1)=N\NC(=O)c1ccc(CN2CCOCC2)cc1 | 0.488%
Cc1cccc(C(=O)N2CCc3c([nH]c4ccccc34)C2CC(C)C)n1 (configuration not stated) | 1.18%
COc1cc(C=O)ccc1Oc1nnnn1-c1ccccc1 | -3.04%
Cc1cc([N+](=O)[O-])nn1Cc1ccc(F)cc1 | 76.6% (active)
CCOc1cccc(C(=O)Nc2cnn(Cc3ccccc3)c2)c1 | -1.07%
CCN(Cc1ccncc1)C(=O)c1cccc(S(=O)(=O)N2CCOCC2)c1 | 0.919%
O=C(Nc1ccn(Cc2ccccc2)n1)c1cccc(F)c1 | 3.16%

SMILES | activation (protection from cell death)
CCOC(=O)c1c(N)sc2c1CCCC2=O | -2.66%
CCCc1cc(=S)n2c([nH]c3ccccc32)c1C#N | -1.86%
COc1cccc(C2c3[nH]c4ccccc4c3CCN2Cc2cccc(C)n2)c1 (configuration not stated) | 0.616%
S=C(Nc1ccc(Br)cc1Cl)NC1CCN(Cc2ccccc2)CC1 | 1.9%
CN(C)Cc1ccc(F)cc1Sc1cc(Cl)ccc1Cl | 0.603%
COc1ccc(/C(=N\O)c2nccc3cc(OC)c(OC)cc23)cc1OC | 0.543%
CC1CCc2c(nc3ncnn3c2Nc2ccc(OC(F)(F)F)cc2)C1 (configuration not stated) | -5.14%
Oc1ccccc1C=NC1CCCCC1N=Cc1ccccc1O (configuration not stated) | 0.233%
C=CCCN(Cc1ccccc1)S(=O)(=O)c1ccccc1Br | -2.9%
CCOC(=O)C(=O)C1C(=O)Nc2ccccc21 (configuration not stated) | -0.27%
CCn1c2ccccc2c2cc(CC(N)=O)ccc21 | -1.12%
O=C(CCc1ccccc1)Nc1ncc([N+](=O)[O-])s1 | 9.81%
CN(C)/C=C/C(=O)c1cnc2sccn2c1=O | -0.24%
CCN(CC(=O)Nc1cccc(S(N)(=O)=O)c1)Cc1nc2ccccc2c(=O)[nH]1 | 2.32%
COc1ccccc1CNC(=O)CN1CCC(n2cnc3cc(F)ccc32)CC1 | 4.48%
O=C1OCC2=C1C(c1ccccc1)CC(=O)N2c1cccc(F)c1 (configuration not stated) | -0.757%
CCOC(=O)/C=c1\s/c(=C\c2ccc(C#N)cc2)c(=O)n1CC(=O)Nc1cccc(C)c1C | 0.5%
COC(=O)c1ccc(CSc2ccccc2C)o1 | 6.63%
CC1COc2ccccc2N1S(=O)(=O)c1ccccc1 (configuration not stated) | -0.217%
CCN1C(=O)/C(=C2/Sc3ccc(OC)cc3N2C)SC1=Nc1ccc(C)cc1 | -1.29%
